This note sets out measurements from PubChem BioAssay (Tox21).

Inconclusive results are not listed. Activity calls are given as the source filed them. Calls follow the shape of the dose curve; as a rule, active = well fitted cell-killing curve with a large enough effect in the repeat runs; inconclusive = weak or mixed curves, or effect the other way; inactive = no such curve, though single readings can be large or run the other way.
% is scaled to controls: 0 for no effect and ±100 for the full control effect.

A short description of the assay: qHTS assay to identify small molecule agonists of the estrogen receptor alpha (ER-alpha) signaling pathway in the presence of an antagonist - cell viability counter screen (AID 1259386).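 Also: cells exposed to compounds for 22 h at 37 °C before the viability read; nearly all actives have a fitted effect of over 30% in size.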 To be noted: VM7Luc4E2 viability, CellTiter-Fluor fluorescence, 22 h; series mostly up to 92.4 µM; activity change, negative = cytotoxicity: at the top concentration. The text has this:
National Center for Advancing Translational Sciences [NCATS]
NIH Chemical Genomics Center [NCGC]
U.S. Environmental Protection Agency [EPA]
National Institutes of Environmental Health Sciences [NIEHS]
National Toxicology Program [NTP]
U.S. Food and Drug Administration [FDA]
Estrogen receptor (ER), a member of nuclear hormone receptor plays an important role in development, metabolic homeostasis and reproduction. Two subtypes of ER, ER-alpha and ER-beta, have similar expression patterns with some uniqueness in both types. Endocrine disrupting chemicals (EDCs) and their interactions with steroid hormone receptors like ER causes disruption of normal endocrine function. Therefore, it is important to understand the effect of environmental chemicals in ER signaling pathway. For identifying ER agonists, VM7Luc4E2 cell line has been used in the current assay.
VM7Luc4E2 cell line (provided by Denison MS, University of California) endogenously expresses full-length ER-alpha and is stably transfected with a plasmid containing four estrogen responsive elements (ERE) upstream of a luciferase reporter gene. This current screening for measuring luciferase reporter gene activity using VM7Luc4E2 cells against Tox21 10K library collection is a confirmation study on agonist mode screening in presence of ER-antagonist (ICI-182,780) at 10.0nM final concentration. The cytotoxicity of the compounds was tested in parallel by measuring the cell viability using CellTiter-Fluor assay system (Promega, Madison, WI) in the same wells.
Tox21 Assay Protocol Summary:
VM7Luc4E2 cells were cultured in phenol red free assay medium containing 10% charcoal stripped FBS for 5 days prior to the assay. The cells were dispensed at 4,000 cells in 4uL of assay medium per well into white wall/solid-bottom 1536-well plates (Corning Life Sciences, Corning, NY) using a Multidrop Combi (Thermo Fisher Scientific Inc., Waltham, MA) dispenser. After the assay plates were incubated at 37C and 5% CO2 for 24hr, 1uL of 10.0nM (final concentration) ICI-182,780 or assay buffer was added using two separate tips of Flying Reagent Dispenser (FRD, Aurora Discovery, San Diego, CA). Then 23nL of compounds dissolved in DMSO at 15 concentrations and positive controls or DMSO only was transferred to the assay plates by a Pintool station (Wako, San Diego, CA). The assay plates were incubated at 37C and 5% CO2 for 22hr. After 21hr incubation at 37C, 1uL/well CellTiter-Fluor reagent (Promega Corporation, Madison, WI) was added to each well using FRD and after 1hr incubation at 37C and 5% CO2, the fluorescence signal was measured on ViewLux plate reader (PerkinElmer, Shelton, CT).
On the technique in general: qHTS replaces the single test concentration by a dilution series.
As for `CCOC(=O)N(C)N=O`, the “activity change, negative = cytotoxicity” value is 3.17% (inactive). For the molecule `N#CN=C1SCCN1Cc1ccc(Cl)nc1`, the “activity change, negative = cytotoxicity” value was 0.618% (inactive). To `COC[C@@H](NC(C)=O)C(=O)NCc1ccccc1` belongs 7.09% [at 42.5 µM] (inactive); to `NCC1(CC(=O)O)CCCCC1`, 3.08% [at 42.5 µM] (inactive). As for `COC(=O)c1ccc(CBr)cc1`, the figure is -0.575% (inactive); as for `C[C@H](N)C(=O)c1ccccc1`, -8.9% (inactive); as for `O=C(Cl)c1ccccc1`, 0.339% (inactive). As for `C(COCC1CO1)OCC1CO1` (stereo not given), the figure is 2.72% (inactive); as for `CCC1(CC)C(=O)C=CNC1=O`, 4.3% [at 42.5 µM] (inactive).

`CCN(CCO)CCO`: the “activity change, negative = cytotoxicity” value was 0.369% (inactive).

Consider `COP(=O)(OC)O/C(C)=C/C(=O)N(C)C`, for which the “activity change, negative = cytotoxicity” value was -0.939% (inactive).

Regarding `C#CCOC(=O)/C=C(C)/C=C/CC(C)CCCC(C)C` (stereo not given), the “activity change, negative = cytotoxicity” value is 0.826% (inactive).

`COc1ccc2c(C(=O)c3ccc(Cl)cc3)c(C)n(CC(=O)O)c2c1`: the “activity change, negative = cytotoxicity” value is -4.83% [at 42.5 µM] (inactive).

Consider `CCNP(=S)(OC)O/C(C)=C/C(=O)OC(C)C` (stereo not given), for which the “activity change, negative = cytotoxicity” value was -0.161% (inactive). To `COC1=CC(=O)O[C@@H](/C=C/c2ccccc2)C1` belongs 1.13% (inactive). Turning to `Cc1ccc(S(=O)(=O)N[C@@H](CCCCN)C(=O)CCl)cc1`, the “activity change, negative = cytotoxicity” value is -6.69% [at 42.5 µM] (inactive). As for `O=C(NC(O)C(Cl)(Cl)Cl)NC(O)C(Cl)(Cl)Cl` (stereo not given), the figure is 4.72% [at 42.5 µM] (inactive). As for `O=P(O)(O)c1ccccc1`, the figure is -0.106% (inactive); as for `C=C(Cl)CCl`, -1.52% (inactive); as for `CCCOc1nn(C(=O)NS(=O)(=O)c2ccccc2C(=O)OC)c(=O)n1C`, 0.539% (inactive). As for `C#CC(C)(C)O`, the “activity change, negative = cytotoxicity” value is 1.82% (inactive). To `[O-][Br+2]([O-])O` belongs -6.86% [at 42.5 µM] (inactive); to `N[C@@H]1C[C@H]1c1ccccc1`, -1.81% [at 42.5 µM] (inactive); to `NNCc1ccccc1`, -0.884% (inactive). As for `CCCC[N+](=O)[O-]`, the figure is 5.1% (inactive). Take `CON(C)C(=O)Nc1ccc(Br)cc1`: the “activity change, negative = cytotoxicity” value is -0.649% (inactive).

Take `O=c1[nH]oc2c1CCNC2`: the “activity change, negative = cytotoxicity” value was 1.5% [at 42.5 µM] (inactive). As for `O=C1C2CC=CCC2C(=O)N1SC(Cl)(Cl)Cl` (stereo not given), the figure is 1.93% (inactive); as for `Cc1ccc2c(c1)C1CN(C)CCC1N2` (stereo not given), -4.97% [at 19 µM] (inactive). On to `CCOP(=S)(OCC)Oc1ccc(Cl)cc1Cl`, for which the “activity change, negative = cytotoxicity” value is -1.88% (inactive). For the molecule `O=C(O)C(Cl)Br` (stereo not given), the “activity change, negative = cytotoxicity” value is 1.03% (inactive). To `O=[N+]([O-])CCO` belongs -1.93% (inactive); to `CC(C)NCC(O)c1ccc([N+](=O)[O-])cc1` (stereo not given), -6.9% [at 42.5 µM] (inactive). In the case of `CC#Cc1cc(C)nc(Nc2ccccc2)n1`, the “activity change, negative = cytotoxicity” value is -8.66% (inactive). For `CNC(=O)Oc1cc(C)c(N(C)C)c(C)c1`, the “activity change, negative = cytotoxicity” value is -5.69% (inactive). As for `CCC(C)(C#N)N=NC(C)(C#N)CC` (stereo not given), the figure is -0.791% (inactive); as for `CC(O)CCl` (stereo not given), 3.09% (inactive); as for `O=C(NC(=O)c1c(F)cccc1F)Nc1cc(Cl)c(F)c(Cl)c1F`, 0.103% (inactive). With `O=CCCl`, the “activity change, negative = cytotoxicity” value is 1.63% (inactive). To `COC(=O)[C@@H](N)CCCN/C(N)=N/[N+](=O)[O-]` belongs 0.0168% [at 42.5 µM] (inactive).
